In all, about 420,000 compounds went through this assay and about 64,000 (15%) were called active. Another 27% or so got no clear call; they are omitted. Calls come from the whole dose curve; as a rule, active = well fitted inhibition curve with a large enough effect; inconclusive = small, poorly fitted or top-dose-only effect; inactive = flat fitted curve, though single readings scatter. Not all results are given here. Entries that show only a call come without a potency.
Potency is the fitted concentration of half-maximal effect.

A short description of this assay: qHTS for Inhibitors of human tyrosyl-DNA phosphodiesterase 1 (TDP1): qHTS in cells in absence of CPT. Note: nearly all actives have a fitted effect of over 55% in size. The conditions noted are these: DT40 Tdp1-/- hTDP1 cells, no CPT, ATP luminescence, 48 h; activity change, negative = growth inhibition: at 46.2 µM (top of the series). A digest of the protocol:
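Growth kinetics read by CellTiter-Glo luminescence after ≥48 hr at 37 °C. Cells: DT40 Tdp1-/- stably carrying human TDP1, 400 per well, compound exposure in the absence of CPT (DMSO vehicle).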
Background: Quantitative high-throughput screening tests each substance at several concentrations.
Consider `O=C(Nc1ccc(S(=O)(=O)Nc2nccs2)cc1)c1cccc(S(=O)(=O)N2CCOCC2)c1`, for which the Potency result is “inactive”.
As for `COc1ccc(C(=O)CCC(=O)Nc2cccnc2)c(OC)c1`, the entry is “inactive”; as for `CCNC(=O)C1(C)CCCN(C(=O)c2ccc3ccccc3n2)C1` (stereo unspecified), “inactive”; as for `CCOC(=O)C1=C(c2ccccc2)O/C(=C(/C(=O)OC)C(F)(F)F)S1`, “inactive”.
Regarding `C[C@H](NC(=O)[C@@H]1CCCN1C(=O)[C@@H]1CCCN1C(=O)c1ccccc1)c1ccccc1`, the Potency entry is “inactive”.
As for `Cc1ccc(CNC(=O)c2ccc3c(c2)S(=O)(=O)c2ccccc2C3=O)cc1`, the entry is “inactive”; as for `COc1ccc(S(=O)(=O)N2CCc3ccccc32)cc1C(=O)Nc1cc(S(C)(=O)=O)ccc1Cl`, 4.61 µM (active).
For the compound `COc1ccc(CC(=O)N/N=C(\C)c2ccccn2)cc1`, the Potency was 7.31 µM (active).
With `COc1ccc(-c2ccc(C(=O)NCCN3CCOCC3)c3occc23)c(C)c1`, the Potency was 20.6 µM (active).
For the compound `COc1ccc(Cn2cccc(NC(=O)Nc3ccc(C#N)cc3)c2=O)cc1`, the Potency result was “inactive”.
Consider `Cc1ccc2c(C)nc(N3CCCC(C(=O)NC(C)(C)CO)C3)nc2c1` (stereo unspecified), for which the Potency result was “inactive”.
With `O=C(NN1C(=O)C2C3C=CC(O3)C2C1=O)c1ccncc1` (stereo unspecified), the Potency result was “inactive”.
Take `COc1cccc(NC(=O)C(C)Oc2ccccc2)c1` (stereo unspecified): the Potency result is “inactive”.
Regarding `Cc1cccc(-n2ccnc2SCC(=O)Nc2cccc3ccccc23)c1C`, the Potency was 16.4 µM (active).
Regarding `COc1ccc(C2/C(=C(/O)c3ccc(OC(C)C)cc3)C(=O)C(=O)N2CCCN2CCOCC2)cc1` (stereo unspecified), the Potency result is “inactive”.
`OCC[C@H]1C[C@H](O)[C@@H](O)[C@]2(Cc3ccccc3CO2)O1`: the Potency entry was “inactive”.
Regarding `O=C(NC1CCC(O)CC1)c1ccc(S(=O)(=O)NCc2ccco2)cc1` (stereo unspecified), the Potency entry is “inactive”.
Regarding `COC(=O)COc1ccc2c(c1C)O/C(=C\c1ccco1)C2=O`, the Potency result was “inactive”.
Take `COc1ccccc1C(=O)N1C(CC(=O)Nc2ccccc2C)C(=O)NC2CCCCC21` (stereo unspecified): the Potency result was “inactive”.
In the case of `COCCNC(=O)CSc1nc(N)c(NC(=O)c2ccco2)c(=O)[nH]1`, the Potency entry is “inactive”.
As for `CCOC(=O)C(CCOc1cccc(CC)c1)C(=O)OCC`, the entry is “inactive”; as for `COc1ccc(CN2CCCCC2C)cc1OC` (stereo unspecified), “inactive”; as for `CCN(c1ccccc1)S(=O)(=O)c1cccc(C(=O)NCc2ccccc2CN2CCOCC2)c1`, 18.4 µM (active).
As for `Cc1cc(-c2cccs2)nc(-n2cccc2)n1`, the entry is “inactive”.
On to `CCCc1[nH]nc2c1C(c1ccc(Br)s1)C(C#N)=C(N)O2` (stereo unspecified), for which the Potency was 7.31 µM (active).
For the compound `CC/C(=N\O)C(C)(C)/[N+]([O-])=C/c1ccc(Br)cc1`, the Potency result was “inactive”.

These data come from PubChem BioAssay AID686978 (National Center for Advancing Translational Sciences (NCATS), 2013).
